Laboratory results published in ChEMBL document CHEMBL4513216, “Probing the Open Global Health Chemical Diversity Library for Multistage-Active Starting Points for Next-Generation Antimalarials” (ACS Infect Dis, 2020).
The campaign covered roughly 69,000 compounds. About 8,600 (12%) showed an effect of 50% or more. The sample holds strong results, similar compounds and a random draw of the others, so the mix is not that of the screen.

system: Plasmodium berghei; experiment: Screen against P. berghei liver stage (PbLuc), transformed with Luciferase, at 10uM; type: functional, HepG2; details: tested at 10 uM

SMILES | INHIBITION [%]
Cc1noc(C)c1CN(C)CC(=O)N1CCc2sccc2C1 | 14.4
Cc1ccc(OCCCSC2=NCCN2)cc1 | 39.1
CC(c1ccco1)N(C)C(=O)NCCOc1ccc(C#N)cc1 (stereo unspecified) | 5.94
CCCN(CCS(C)(=O)=O)C1CCc2ccccc2C1 (stereo unspecified) | 53.5
COCCN1CCO[C@H]2CN(C(=O)c3cccs3)C[C@H]21 | 77.7
CCOC(=O)c1ccc(N2CCN(Cc3c(C)nn(C)c3Cl)CC2)nc1 | 74.9
CCSCc1ccnc(NC(=O)C2CCCO2)c1 (stereo unspecified) | -4.26
CCC[C@@H]1CN(Cc2ccccc2OC(F)(F)F)C[C@H]1NC(C)=O | 19.7
CN1CCOC(C)(C(=O)N2CCN(C3CCCC3)CC2)C1 (stereo unspecified) | 32.8
N[C@@H]1CCC[C@@H](Oc2ccc(F)cc2Oc2cccc(F)c2)[C@@H]1O | 23.2
CNC(=O)N1CCC(=Cc2ccccc2)CC1 | -27.4
COCCn1cc(NC(=O)N(CCC(N)=O)Cc2ccccc2)cn1 | -1.25
Cc1cccc(COC[C@H]2CC[C@H]3[C@H](CCN3C(=O)CC3CC3)O2)n1 | 2.84
O=c1c(NCCOCCO)c(N2CCN(c3ccccc3)CC2)c1=O | 6.34
Cn1cc(CCC(=O)N2CCN(Cc3ccncc3)CC2)cn1 | 27.1
CCN1CCC12CCN(C(=O)c1ccsc1)C2 (stereo unspecified) | -30
CCC(C)N(C)CCNC(=O)c1ccccc1OCCOC (stereo unspecified) | 8.64
COc1ccc(CNC(=O)NC(C)(CO)C2CC2)c(C(F)(F)F)c1 (stereo unspecified) | 17.8
CN1C(=O)CC(c2cnn(C)c2)C12CCN(CC1CCOCC1)CC2 (stereo unspecified) | -9.74
O=C(Cc1ccccn1)N1C[C@H](OCc2cccnc2)[C@H]2COC[C@H]21 | -31
CO[C@H]1CCN(C(=O)c2ccsc2)[C@@H]2CN(CC3CC3)C[C@H]12 | 0.112
CCOC(=O)CNC(=O)C1OC(c2ccccc2)=NN1C(C)=O (stereo unspecified) | -19.1
CCOc1cccc(CCNC(=O)Cc2cccc(O)c2)n1 | 37.2
Cc1cc(CNC2CCCN(c3cccnn3)C2)no1 (stereo unspecified) | 11.8

SMILES | INHIBITION [%]
CCN1CCO[C@@H]2CN(S(=O)(=O)c3cccs3)CC[C@@H]2C1 | 15.6
CCN(Cc1cccnc1)CC1(C)Cc2c(N)nc(N)nc2O1 (stereo unspecified) | 4.57
O=C(CC1CC1)N1CC[C@H]2OCC[C@@]2(COc2ncccc2F)C1 | -31.3
CN(Cc1nnc2n1CCC2)S(=O)(=O)c1ccc(Br)cc1Cl | 52.6
CCOCCCNC(=O)c1nnn(Cc2ccccc2)c1OC | 13.5
N#Cc1ccc(NCc2cc3n(n2)CCCN(C(=O)C2CCC2)C3)nc1 | 14.6
COc1ccccc1C1(C(=O)N2CCCC(c3cc(C)[nH]n3)C2)CC1 (stereo unspecified) | -14.6
Cn1cc(CN2C[C@H]3CCN(C(=O)c4cscn4)C[C@H]3C2)cn1 | 43.9
Cc1cc(NC(=O)c2ccc(F)cc2F)n(C)n1 | 29.3
CCn1nc(C)cc1C(=O)NCc1nc(C)no1 | 17.5
COc1cc2nc(NCCNS(C)(=O)=O)cc(C)c2cc1OC | 50.3
CN1Cc2cnn(CC3CCCC3)c2C(COCC2CC2)C1 (stereo unspecified) | 26.3
c1coc(COCc2ncn3c2CN(Cc2cccs2)CCC3)c1 | 56.7
C[C@@H]1CN(Cc2ccoc2)C[C@]12CCN(CC(=O)N(C)C)C2=O | 23.5
COCCC(=O)N1CCCC(c2nc(O)cc(-c3ccncc3)n2)C1 (stereo unspecified) | 28
CCC1COCCN1C(=O)NCc1cccc(-c2cnn(C)c2)c1 (stereo unspecified) | 21.2
CNC(=O)c1ncn2c1CN(CCC(C)C)S(=O)(=O)c1ccccc1-2 | 64.9
Cc1cnc(C(=O)N2C[C@H]3CN(Cc4cccc(F)c4)C(=O)[C@H]3C2)cn1 | -9.71
Cc1noc(C)c1CN1CCOC2(CCCN(c3ccccn3)C2)C1 (stereo unspecified) | 20.9
CN(Cc1nc(CC2CC2)no1)CC1Cc2ccccc2O1 (stereo unspecified) | 12.6
CCN1CCN(c2ccc(NC(=O)CC(C)C)c(C)c2)CC1 | 35.7
Cc1cnn(CC2CCN(CC(O)c3ccccc3Cl)CC2)c1 (stereo unspecified) | 57.2
c1ccc(C2CN(C3CC3)CC3(CCN(Cc4cscn4)CC3)C2)cc1 (stereo unspecified) | 70.1
CCc1ncc(C(=O)N2CCn3c(CC)nnc3C2)s1 | 53.9

SMILES | INHIBITION [%]
COCCOc1ccnc(-c2noc([C@@H]3CCCN3CC(C)(C)C)n2)c1 | 53.2
CCn1nc(C(C)C)cc1C(=O)NCc1nc2ccc(OC)cc2[nH]1 | 37.6
OC1(CN2CCCC2)COCCN(c2cc(C(F)(F)F)ccn2)C1 (stereo unspecified) | -16
N#CCCN(Cc1ccco1)C(=O)C1CCCc2ccccc21 (stereo unspecified) | 24.2
COc1ccc(OCCN2CCC(N3CCNC3=O)CC2)cc1 | 87.25
CSCC(=O)N[C@H]1CN(CC2CCOCC2)C[C@@H]1c1ccccc1 | -69.6
CCOC[C@@H]1CCC[C@@]12CN(Cc1cccnc1)CCO2 | 48.6
c1csc(COC[C@H]2CCC[C@]23CN(Cc2ccoc2)CCO3)n1 | 63.7
Cc1nnsc1CN1C[C@H]2CC[C@@H](C1)N(Cc1ccccc1)C2 | 60
CSCCCN1C[C@H](NC(=O)c2ccc(CO)cc2)[C@@H](C2CC2)C1 | 0.72
Cc1cc(C)c(CNC(=O)CC2CCCO2)c(=O)[nH]1 (stereo unspecified) | 14.55
CCc1noc(CN(CC)Cc2cc3ccc(F)cc3[nH]c2=O)n1 | -52.7
OCCOCc1n[nH]c2c1CN(Cc1ccccn1)C2 | 35.8
CCCc1nnc(N2C[C@@H](C)[C@@](C)(O)C2)s1 | 9.96
CC(C#N)CSc1ccccc1NCC(=O)NC(C1CC1)C1CC1 (stereo unspecified) | 43.4
O=C(CCN1CCc2c(ncn2C2CC2)C1)NC1CCCC1 | -45.6
O=C(NCC1CCN(CCc2ccccc2)C1)c1cc(Cl)c[nH]1 (stereo unspecified) | 72.3
COc1ccccc1[C@@H]1CN(Cc2ccncc2)C[C@H]1C(=O)O | -21.8
COCC1CN(C(=O)COc2ccccc2)Cc2cn(C)nc21 (stereo unspecified) | 11.5
Cc1ccc(-c2noc(C3CCN3C(=O)c3ccn(C)n3)n2)s1 (stereo unspecified) | 23.95
Cc1ccccc1CCC1CCCN(C(=O)Cc2cc(=O)[nH]c(N)n2)C1 (stereo unspecified) | -33
CCc1ocnc1C(=O)N1CCCC1c1noc(C(C)C)n1 (stereo unspecified) | 11.7
Cc1nc(C2CCCN(C(=O)c3cc4c(s3)CCCC4)C2)no1 (stereo unspecified) | 11.2
